According to PubChem BioAssay:
For some assays here: Entries with a potency or affinity are not part of this list. Calls of active or inactive are those of the source. Unless noted, the rule behind the calls is not given here.

Assays:
[1] = antimalarial activity against Dd2 strain (AID 2302;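 active = growth inhibition above 50% at the single 2 µM test dose, taken to imply half-maximal potency below 2 µM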;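 note: 0% = DMSO untreated growth and 100% = chloroquine plus artemisinin killed control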); details: P. falciparum Dd2 in RBCs, LDH growth readout, 72 h; at 2 µM; active compounds read high
[2] = human hepatoma cell viability loss – ATP luminescence, cytotoxicity control for P. falciparum antimalarial project, primary screen (AID 2303;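 active = inhibition above 50%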;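 note: 0% = DMSO wells and 100% = digitonin-killed cells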); details: HepG2 viability, 24-48 h, at 10 µM, active compounds read high
[3] = target: L-lactate dehydrogenase (Plasmodium falciparum (isolate CDC / Honduras)) (UniProt Q27743); test: PfLDH activity inhibition – cell lysate, 3D7 strain, counter-screen for P. falciparum growth inhibition project (AID 2304);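 note: 0% = vehicle and 100% = reference inhibitor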; details: P. falciparum 3D7 crude extract, LDH APAD/NBT absorbance; at 2 µM; active compounds read high
Chain of L-lactate dehydrogenase (Plasmodium falciparum (isolate CDC / Honduras)) (Q27743 whole entry, looked up): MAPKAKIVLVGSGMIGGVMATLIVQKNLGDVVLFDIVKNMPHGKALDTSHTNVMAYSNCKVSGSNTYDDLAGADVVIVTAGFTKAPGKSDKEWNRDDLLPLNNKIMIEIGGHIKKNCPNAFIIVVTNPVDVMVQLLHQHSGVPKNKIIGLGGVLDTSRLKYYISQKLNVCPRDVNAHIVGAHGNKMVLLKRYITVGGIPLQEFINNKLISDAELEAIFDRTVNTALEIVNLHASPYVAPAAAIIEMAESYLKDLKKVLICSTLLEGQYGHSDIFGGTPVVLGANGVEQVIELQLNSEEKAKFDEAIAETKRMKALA

[4] = inhibition of 3D7 malaria parasite growth – strain 3D7 (AID 2306);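 note: 0% = DMSO wells and 100% = chloroquine plus artemisinin control wells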; details: P. falciparum 3D7 erythrocytic growth, LDH absorbance, 72 h; at 2 µM; active compounds read high
[5] = target: Calcium-dependent protein kinase 1 (Plasmodium falciparum (isolate 3D7)) (UniProt P62344); test: PfCDPK1 kinase inhibitors, biochemical, TCAMS library (AID 1159585; cut-off not given, nearly all actives have IC50 up to about 0.98 µM;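 note: inhibitors leave more ATP so luminescence rises with inhibition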); details: recombinant PfCDPK1, Kinase-Glo ATP depletion luminescence
Chain of Calcium-dependent protein kinase 1 (Plasmodium falciparum (isolate 3D7)) (P62344 whole entry, looked up): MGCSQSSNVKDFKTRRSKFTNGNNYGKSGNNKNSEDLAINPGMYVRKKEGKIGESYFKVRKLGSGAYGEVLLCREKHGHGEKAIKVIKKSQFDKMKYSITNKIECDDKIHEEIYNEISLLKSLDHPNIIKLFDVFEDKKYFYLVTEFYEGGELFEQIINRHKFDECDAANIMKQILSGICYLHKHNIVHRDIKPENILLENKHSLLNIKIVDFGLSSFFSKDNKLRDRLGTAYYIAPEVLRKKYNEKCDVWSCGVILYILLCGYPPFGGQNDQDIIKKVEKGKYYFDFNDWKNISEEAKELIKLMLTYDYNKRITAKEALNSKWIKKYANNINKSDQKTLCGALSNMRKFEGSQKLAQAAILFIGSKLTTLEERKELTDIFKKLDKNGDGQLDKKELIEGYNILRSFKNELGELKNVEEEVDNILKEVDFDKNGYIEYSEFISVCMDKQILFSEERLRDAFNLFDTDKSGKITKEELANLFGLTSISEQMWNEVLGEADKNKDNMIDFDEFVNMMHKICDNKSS

[6] = target: Plasmodium falciparum protein kinase 6 (PK6, PF3D7_1337100) (UniProt Q8IDW1); test: PfPK6 kinase inhibitors, biochemical, TCAMS library (AID 1159586); details: recombinant PfPK6, Kinase-Glo ATP depletion luminescence
Chain of Plasmodium falciparum protein kinase 6 (PK6, PF3D7_1337100) (Q8IDW1 1-305): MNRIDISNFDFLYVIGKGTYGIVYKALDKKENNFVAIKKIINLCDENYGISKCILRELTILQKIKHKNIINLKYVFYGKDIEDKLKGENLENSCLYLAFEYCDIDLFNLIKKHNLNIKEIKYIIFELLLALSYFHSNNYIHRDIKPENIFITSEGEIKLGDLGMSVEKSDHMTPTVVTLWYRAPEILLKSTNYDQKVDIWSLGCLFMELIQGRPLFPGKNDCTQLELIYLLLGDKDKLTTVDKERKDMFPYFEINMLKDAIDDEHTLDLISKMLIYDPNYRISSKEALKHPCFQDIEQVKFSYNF

[7] = target: Protein kinase 7 (PK7), Plasmodium falciparum 3D7 (PF3D7_0213400) (UniProt Q7YTF7); test: inhibition of Plasmodium PK7 catalytic activity – biochemical, TCAMS antimalarial set, Kinase-Glo luminescence (AID 1159587); details: recombinant PfPK7, Kinase-Glo ATP depletion luminescence
Chain of Protein kinase 7 (PK7), Plasmodium falciparum 3D7 (PF3D7_0213400) (Q7YTF7 1-343): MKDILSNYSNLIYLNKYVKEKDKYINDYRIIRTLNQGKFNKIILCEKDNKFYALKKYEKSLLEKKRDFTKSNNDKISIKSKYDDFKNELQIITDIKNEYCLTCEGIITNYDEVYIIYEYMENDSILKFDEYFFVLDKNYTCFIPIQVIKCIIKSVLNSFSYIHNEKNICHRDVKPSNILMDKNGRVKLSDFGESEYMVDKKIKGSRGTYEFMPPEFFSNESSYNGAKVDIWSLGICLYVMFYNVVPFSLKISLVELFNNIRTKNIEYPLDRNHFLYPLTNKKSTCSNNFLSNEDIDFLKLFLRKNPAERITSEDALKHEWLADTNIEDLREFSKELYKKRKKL

[8] = target: Calcium-dependent protein kinase 4 (Plasmodium falciparum (isolate 3D7)) (UniProt Q8IBS5); test: PfCDPK4 kinase inhibitors, biochemical, TCAMS library (AID 1159588; cut-off not given, nearly all actives have IC50 up to about 0.91 µM); details: recombinant PfCDPK4, Kinase-Glo ATP depletion luminescence
Chain of Calcium-dependent protein kinase 4 (Plasmodium falciparum (isolate 3D7)) (Q8IBS5 whole entry, looked up): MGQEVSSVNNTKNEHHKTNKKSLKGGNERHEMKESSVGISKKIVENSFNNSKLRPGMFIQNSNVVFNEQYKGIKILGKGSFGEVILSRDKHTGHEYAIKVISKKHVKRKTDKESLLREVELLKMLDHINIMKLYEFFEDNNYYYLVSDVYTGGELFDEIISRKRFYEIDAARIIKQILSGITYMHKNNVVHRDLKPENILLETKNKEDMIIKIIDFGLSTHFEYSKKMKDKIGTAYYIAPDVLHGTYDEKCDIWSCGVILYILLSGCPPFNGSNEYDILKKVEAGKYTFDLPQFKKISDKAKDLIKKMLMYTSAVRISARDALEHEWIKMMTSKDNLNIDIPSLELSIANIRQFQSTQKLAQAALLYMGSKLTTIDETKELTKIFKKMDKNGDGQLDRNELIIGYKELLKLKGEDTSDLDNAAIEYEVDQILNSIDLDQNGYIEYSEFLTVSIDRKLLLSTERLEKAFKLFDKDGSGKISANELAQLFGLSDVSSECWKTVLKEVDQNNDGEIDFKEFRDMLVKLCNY

COc1ccccc1Nc1nc(C)cc(NCc2ccc(-c3c(C)noc3C)cc2)n1
active: growth inhibition [4] 98%
inactive: growth inhibition [1] 13% | inhibition [2] 12% | inhibition [3] -6% | outcome [5] | outcome [6] | outcome [7] | outcome [8]

Cc1onc(-c2ccccc2)c1-c1nc(NCc2ccccc2Cl)no1
inactive: inhibition [2] 2% | inhibition [3] -3% | outcome [5] | outcome [6] | outcome [7] | outcome [8]
active: growth inhibition [1] 92% | growth inhibition [4] 99%

NC(N)=Nc1nc(-c2cccc(NC(=O)NCC(c3ccccc3)c3ccccc3)c2)cs1
inactive: inhibition [2] -3% | inhibition [3] 1% | outcome [5] | outcome [6] | outcome [7] | outcome [8]
active: growth inhibition [1] 87% | growth inhibition [4] 100%

CCOC(=O)c1ccc(NC(=O)Nc2cccc(-c3ccc(-c4nc5c(C)cccc5[nH]4)s3)c2)cc1
inactive: inhibition [2] 44% | inhibition [3] 4% | outcome [5] | outcome [6] | outcome [7] | outcome [8]
active: growth inhibition [1] 99% | growth inhibition [4] 100%

Fc1ccc2nc(-c3cccc(-c4cccc(CNCc5cnn(-c6ccccc6)n5)c4)c3)[nH]c2c1
active: growth inhibition [1] 57% | growth inhibition [4] 91%
inactive: inhibition [2] 18% | inhibition [3] 4% | outcome [5] | outcome [6] | outcome [7] | outcome [8]

CCN(CC)CCNC(=O)c1ccc(NC(=O)c2cc3c(C)nn(-c4ccc(Cl)cc4)c3s2)cc1
active: growth inhibition [1] 78% | growth inhibition [4] 95%
inactive: inhibition [2] 24% | inhibition [3] -2% | outcome [5] | outcome [6] | outcome [7] | outcome [8]

O=C(CCc1nc2c(cnn2-c2ccccc2)c(=O)[nH]1)NC1CCSc2ccccc21 (stereo not given)
inactive: inhibition [2] 10% | inhibition [3] -2% | outcome [5] | outcome [6] | outcome [7] | outcome [8]
active: growth inhibition [1] 52% | growth inhibition [4] 95%

NC(=O)Nc1ccc2c(Nc3ccc(OCc4ccccc4)cc3)ncnc2c1
active: growth inhibition [4] 84%
inactive: growth inhibition [1] 20% | inhibition [2] -1% | inhibition [3] 3% | outcome [5] | outcome [6] | outcome [7] | outcome [8]

Cc1ccc(C)c(Cn2ccc3nc(N)nc(N)c32)c1
active: inhibition [2] 65% | growth inhibition [4] 97%
inactive: growth inhibition [1] 3% | inhibition [3] -1% | outcome [5] | outcome [6] | outcome [7] | outcome [8]

O=C(/C=C/c1ccc(Cl)c(Cl)c1)NC1CCC(CN2CCC(Cc3cc4ccccc4[nH]3)CC2)CC1 (stereo not given)
inactive: inhibition [3] -8% | outcome [5] | outcome [6] | outcome [7] | outcome [8]
active: growth inhibition [1] 74% | inhibition [2] 99% | growth inhibition [4] 100%

COc1cc(OC)cc(C(=O)Nc2nc(-c3ccccn3)cs2)c1
inactive: inhibition [2] 47% | inhibition [3] 1% | outcome [5] | outcome [6] | outcome [7] | outcome [8]
active: growth inhibition [1] 72% | growth inhibition [4] 97%

CN(C)CCOc1cc(NC(=O)/C=C/c2cccc3ccccc23)ccc1I
inactive: growth inhibition [1] 7% | inhibition [3] 0% | outcome [5] | outcome [6] | outcome [7] | outcome [8]
active: inhibition [2] 55% | growth inhibition [4] 98%

Cc1cccc(C(=O)N2CCN(Cc3cccc(NC(=O)c4ccco4)c3)CC2)c1
active: growth inhibition [1] 79% | growth inhibition [4] 94%
inactive: inhibition [2] 7% | inhibition [3] 1% | outcome [5] | outcome [6] | outcome [7] | outcome [8]

CC(=O)c1c(C)[nH]c(C(=O)Nc2ccc(-c3nc4ccc(C)cc4s3)cc2)c1C
inactive: growth inhibition [1] 40% | inhibition [2] 11% | inhibition [3] -2% | outcome [5] | outcome [6] | outcome [7] | outcome [8]
active: growth inhibition [4] 92%

CC(=O)N1N=C(c2ccccc2)Sc2c1nc(-c1ccc(Cl)cc1)n2C(C)=O
inactive: growth inhibition [1] 18% | inhibition [2] -1% | inhibition [3] 0% | outcome [5] | outcome [6] | outcome [7] | outcome [8]
active: growth inhibition [4] 94%

CC(=O)c1ccc(Nc2c(C(N)=O)cnc3cc(-c4c(C)noc4C)ccc23)cc1
inactive: growth inhibition [1] 44% | inhibition [2] -3% | inhibition [3] 3% | outcome [5] | outcome [6] | outcome [7] | outcome [8]
active: growth inhibition [4] 99%

NC(=O)c1ccc(-c2ccc3ccnc(N)c3c2)cc1
inactive: inhibition [3] -2% | outcome [5] | outcome [6] | outcome [7] | outcome [8]
active: growth inhibition [1] 98% | inhibition [2] 56% | growth inhibition [4] 101%

CC(CCc1ccccc1)NCC(O)c1cccc([N+](=O)[O-])c1 (stereo not given)
inactive: inhibition [2] -2% | inhibition [3] 1% | outcome [5] | outcome [6] | outcome [7] | outcome [8]
active: growth inhibition [1] 98% | growth inhibition [4] 97%

O=C(Nc1ccc(Cl)cc1)Nc1cccc(-c2cc(CNCCc3ccccc3)oc2-c2ccncc2)c1
active: growth inhibition [1] 92% | growth inhibition [4] 101%
inactive: inhibition [2] 40% | inhibition [3] 1% | outcome [5] | outcome [6] | outcome [7] | outcome [8]

Fc1ccc2nccc(NN=CC=Cc3ccccc3)c2c1
active: growth inhibition [1] 77% | growth inhibition [4] 96%
inactive: inhibition [2] 29% | inhibition [3] -2% | outcome [5] | outcome [6] | outcome [7] | outcome [8]

C(=NNc1ccnc2ccccc12)c1ccncc1
active: growth inhibition [4] 95%
inactive: growth inhibition [1] 27% | inhibition [2] 7% | inhibition [3] -2% | outcome [5] | outcome [6] | outcome [7] | outcome [8]

Nc1oc2c(CN3CCCCCC3)c(O)ccc2c(=O)c1-c1nc2ccccc2s1
active: growth inhibition [1] 99% | growth inhibition [4] 100%
inactive: inhibition [2] 12% | inhibition [3] 4% | outcome [5] | outcome [6] | outcome [7] | outcome [8]

CN(C)C(=O)c1ccc(CN(Cc2cccc(OC(C)(C)C)c2)Cc2ccc3c(c2)OCCO3)cc1
inactive: inhibition [2] 0% | inhibition [3] -2% | outcome [5] | outcome [6] | outcome [7] | outcome [8]
active: growth inhibition [1] 96% | growth inhibition [4] 96%

COc1cc2ccccc2cc1CNCCCCCCNCc1cc2ccccc2cc1OC
active: inhibition [2] 98% | growth inhibition [4] 101%
inactive: growth inhibition [1] 24% | inhibition [3] 6% | outcome [5] | outcome [6] | outcome [7] | outcome [8]

CCOC(=O)C1=C(C)NC2=C(C(=O)CC(C)(C)C2)C1c1ccc(Br)cc1 (stereo not given)
active: growth inhibition [1] 66% | growth inhibition [4] 90%
inactive: inhibition [2] 0% | inhibition [3] 2% | outcome [5] | outcome [6] | outcome [7] | outcome [8]

CN1CCN(CC(=O)Nc2cccc(-c3cccc(-c4nc5ccc(C(F)(F)F)cc5[nH]4)c3)c2)CC1
active: growth inhibition [1] 98% | growth inhibition [4] 101%
inactive: inhibition [2] 26% | inhibition [3] 4% | outcome [5] | outcome [6] | outcome [7] | outcome [8]

N#Cc1ccc(N2CCN(Cc3cccc(-c4ccc(-c5nc6ccc(C(F)(F)F)cc6[nH]5)s4)c3)CC2)nc1
inactive: inhibition [2] 31% | inhibition [3] -4% | outcome [5] | outcome [6] | outcome [7] | outcome [8]
active: growth inhibition [1] 52% | growth inhibition [4] 96%

N#Cc1ccc2c(c1)CCN(CCC1CCC(NC(=O)c3cccc(-c4ccc(F)cc4)c3)CC1)CC2 (stereo not given)
inactive: growth inhibition [1] 10% | inhibition [2] 32% | inhibition [3] -3% | outcome [5] | outcome [6] | outcome [7] | outcome [8]
active: growth inhibition [4] 92%

O=S(=O)(Nc1cccc(CCN2CCCCC2CCN2CCCC2)c1)c1cccc2ccccc12 (stereo not given)
inactive: growth inhibition [1] 6% | inhibition [2] 23% | inhibition [3] 3% | outcome [5] | outcome [6] | outcome [7] | outcome [8]
active: growth inhibition [4] 97%

COc1ccc(C(=O)N2CCc3cc4nccc(N5CCN6CCC[C@H]6C5)c4cc32)cc1
active: growth inhibition [1] 50% | growth inhibition [4] 98%
inactive: inhibition [2] 1% | inhibition [3] -12% | outcome [5] | outcome [6] | outcome [7] | outcome [8]

O=C(NCCc1ccccc1)N(Cc1ccccc1-c1cccc(CNCCc2ccccc2)c1)C1CCN(Cc2ccccc2)CC1
inactive: inhibition [3] 4% | outcome [5] | outcome [6] | outcome [7] | outcome [8]
active: growth inhibition [1] 88% | inhibition [2] 100% | growth inhibition [4] 100%

Cc1cc(Nc2ccnc(-c3ccc(Cl)cc3)n2)ccn1
active: growth inhibition [4] 94%
inactive: growth inhibition [1] 23% | inhibition [2] 6% | inhibition [3] -4% | outcome [5] | outcome [6] | outcome [7] | outcome [8]

Cc1nc2nc(N)nc(N)c2c(C)c1Cc1ccc(C(N)=O)cc1
active: inhibition [2] 55% | growth inhibition [4] 97%
inactive: growth inhibition [1] -3% | inhibition [3] 3% | outcome [5] | outcome [6] | outcome [7] | outcome [8]

Cc1ccccc1C1CCN(C2CCC(NC(=O)/C=C/c3c(F)ccc(F)c3F)CC2)CC1 (stereo not given)
active: growth inhibition [4] 82%
inactive: growth inhibition [1] 33% | inhibition [2] 37% | inhibition [3] 1% | outcome [5] | outcome [6] | outcome [7] | outcome [8]

Cn1nccc1C(=O)NCCNCc1cccc(-c2ccc(-c3nc4ccccc4[nH]3)cc2)c1
inactive: inhibition [2] 19% | inhibition [3] 4% | outcome [5] | outcome [6] | outcome [7] | outcome [8]
active: growth inhibition [1] 98% | growth inhibition [4] 100%

CC(C)c1ccc(S(=O)(=O)N(c2ccc3c(c2)OCO3)C2CCN(Cc3ccccc3)C2)cc1 (stereo not given)
active: growth inhibition [1] 92% | growth inhibition [4] 100%
inactive: inhibition [2] 1% | inhibition [3] 0% | outcome [5] | outcome [6] | outcome [7] | outcome [8]

Cc1cc(NCC(C)C)c2[nH]nc(-c3ccccc3)c2n1
inactive: growth inhibition [1] 30% | inhibition [2] 9% | inhibition [3] 2% | outcome [5] | outcome [6] | outcome [7] | outcome [8]
active: growth inhibition [4] 99%

N#Cc1ccc(-c2ccc(C(=O)NCC3CCN(CCN4CCC(c5ccc6c(c5OCC(N)=O)CCCC6)CC4)CC3)cc2)cc1
active: growth inhibition [1] 99% | inhibition [2] 56% | growth inhibition [4] 99%
inactive: inhibition [3] -7% | outcome [5] | outcome [6] | outcome [7] | outcome [8]

COC(=O)c1cccc(CNCc2ccc(-c3ccc(-c4nc5ccc(F)cc5[nH]4)cc3)cc2)c1
active: growth inhibition [1] 95% | growth inhibition [4] 100%
inactive: inhibition [2] 8% | inhibition [3] 2% | outcome [5] | outcome [6] | outcome [7] | outcome [8]

CCCCN1CCN(CCCNc2c3ccccc3nc3ccccc23)CC1
active: growth inhibition [1] 70% | growth inhibition [4] 101%
inactive: inhibition [2] 26% | inhibition [3] -7% | outcome [5] | outcome [6] | outcome [7] | outcome [8]
